# ChEMBL document CHEMBL1157539, “Thousands of chemical starting points for antimalarial lead identification” (Nature, 2010)
# Assays:
# Assay type in all cases: functional
# Plasmodium falciparum [1] = assay: GSK_TCMDC: Inhibition of Plasmodium falciparum 3D7 in whole red blood cells, using parasite LDH activity as an index of growth. Test compounds present at 2uM
# Plasmodium falciparum [2] = assay: GSK_TCMDC: Inhibition of Plasmodium falciparum Dd2 in whole red blood cells, using parasite LDH activity as an index of growth. Test compounds present at 2uM
# HepG2 = assay: GSK_TCMDC: Percent inhibition of human HepG2 cell line. Test compounds present at 10uM.
smiles,measurement,setting,value
Cc1cccc2nc(-c3ccc(-c4cccc(NC(=O)Nc5cccc(C#N)c5)c4)cc3)[nH]c12,Inhibition,Plasmodium falciparum [1],100%
same,Inhibition,Plasmodium falciparum [2],86%
same,Inhibition,HepG2,25%
CCc1cc2c(=O)c(-c3nc(C)cs3)c([C@H](N)Cc3ccc(O)cc3)oc2cc1O.O=C(O)C(F)(F)F,Inhibition,Plasmodium falciparum [1],100%
same,Inhibition,Plasmodium falciparum [2],19%
same,Inhibition,HepG2,11%
Br.Oc1ccc(CCNCCCCCCNCCc2ccc(Br)cc2)cc1O,Inhibition,Plasmodium falciparum [1],99%
same,Inhibition,Plasmodium falciparum [2],5%
same,Inhibition,HepG2,2%
Cc1nc2nc(N)nc(N)c2c(C)c1Cc1cccc(C(F)(F)F)c1.Cl,Inhibition,Plasmodium falciparum [1],89%
same,Inhibition,Plasmodium falciparum [2],23%
same,Inhibition,HepG2,65%
CCOc1ccc2c(=NN=Cc3cc(OC)c(OC)cc3OC)cc(C)[nH]c2c1,Inhibition,Plasmodium falciparum [1],100%
same,Inhibition,Plasmodium falciparum [2],97%
same,Inhibition,HepG2,24%
CCCCN(CCCC)CCNC(=O)c1ccc(-c2nc3cc(Cl)ccc3[nH]2)c(OCC)c1,Inhibition,Plasmodium falciparum [1],100%
same,Inhibition,Plasmodium falciparum [2],80%
same,Inhibition,HepG2,0%
Cc1ccc(O)cc1Nc1ccnc2ccc(C(C)(C)C)cc12,Inhibition,Plasmodium falciparum [1],100%
same,Inhibition,Plasmodium falciparum [2],100%
same,Inhibition,HepG2,6%
N#Cc1ccc2c(c1)CN(C1CCC(NC(=O)C3=Cc4cc(Cl)ccc4OC3)CC1)CCC2 (configuration not stated),Inhibition,Plasmodium falciparum [1],93%
same,Inhibition,Plasmodium falciparum [2],8%
same,Inhibition,HepG2,0%
O=C(NC1CCCc2ccccc21)C1CCCN(C(=O)c2ccc(O)c(-c3ccc(Cl)c(Cl)c3)c2)C1 (configuration not stated),Inhibition,Plasmodium falciparum [1],88%
same,Inhibition,Plasmodium falciparum [2],54%
same,Inhibition,HepG2,0%
COc1cc(NC(=O)N2CCc3ccc(OCCN4CCCCC4)cc32)cc(C(F)(F)F)c1.O=C(O)C(F)(F)F,Inhibition,Plasmodium falciparum [1],100%
same,Inhibition,Plasmodium falciparum [2],93%
same,Inhibition,HepG2,9%
CCCCOc1ccc(-c2nc3ccccc3[nH]2)cc1,Inhibition,Plasmodium falciparum [1],86%
same,Inhibition,Plasmodium falciparum [2],82%
same,Inhibition,HepG2,21%
COc1ccccc1-n1c(-c2ccc3ccccc3c2)csc1=NC(=O)c1ccccc1,Inhibition,Plasmodium falciparum [1],93%
same,Inhibition,Plasmodium falciparum [2],79%
same,Inhibition,HepG2,0%
Cc1nc(-c2ccc(-c3ccc(NC(=O)c4coc5ccc(N6CC(C)NC(C)C6)cc45)cc3)c(C)c2)no1.Cl (configuration not stated),Inhibition,Plasmodium falciparum [1],100%
same,Inhibition,Plasmodium falciparum [2],88%
same,Inhibition,HepG2,1%
COc1ccc(-c2ccnc(-c3cccc(-c4ccccn4)n3)c2)cc1,Inhibition,Plasmodium falciparum [1],97%
same,Inhibition,Plasmodium falciparum [2],84%
same,Inhibition,HepG2,44%
O=C(NCC1CCN(CC2CCCCC2)C1)c1cc(-c2cccc(Cl)c2)cs1.O=C(O)C(F)(F)F (configuration not stated),Inhibition,Plasmodium falciparum [1],85%
same,Inhibition,Plasmodium falciparum [2],8%
same,Inhibition,HepG2,51%
COCCN1CCN(Cc2ccc(-c3ccc(-c4nc5cccc(C)c5[nH]4)s3)cc2)CC1.O=C(O)C(F)(F)F,Inhibition,Plasmodium falciparum [1],95%
same,Inhibition,Plasmodium falciparum [2],52%
same,Inhibition,HepG2,32%
CC(C)[C@H](NC(=O)NC1CCC(CCN2C3CCC2CC(OC(=O)C(CO)c2ccccc2)C3)CC1)C(O)(c1ccccc1)c1ccccc1 (some centres not stated),Inhibition,Plasmodium falciparum [1],90%
same,Inhibition,Plasmodium falciparum [2],4%
same,Inhibition,HepG2,17%
O=C(Nc1cccc(C(F)(F)F)c1)c1ccc(S(=O)(=O)NC2CCN(CC3CCCCC3)C2)cc1.O=C(O)C(F)(F)F (configuration not stated),Inhibition,Plasmodium falciparum [1],92%
same,Inhibition,Plasmodium falciparum [2],0%
same,Inhibition,HepG2,16%
O=C(COc1ccccc1)N(Cc1ccc(-c2ccc(CNC3Cc4ccccc4C3)cc2)cc1)C1CCNCC1.O=C(O)C(F)(F)F,Inhibition,Plasmodium falciparum [1],100%
same,Inhibition,Plasmodium falciparum [2],8%
same,Inhibition,HepG2,26%
C[C@H](Cc1ccc(OCCCCCCCOc2ccc(C[C@@H](C)NC[C@H](O)c3cccc(Cl)c3)cc2)cc1)NC[C@H](O)c1cccc(Cl)c1.Cl,Inhibition,Plasmodium falciparum [1],99%
same,Inhibition,Plasmodium falciparum [2],97%
same,Inhibition,HepG2,99%
Cn1cc(CN2CCC(OC(c3ccccc3)c3ccc(Cl)cc3)CC2)cn1 (configuration not stated),Inhibition,Plasmodium falciparum [1],94%
same,Inhibition,Plasmodium falciparum [2],61%
same,Inhibition,HepG2,39%
CC(C)OC(=O)c1cccnc1SCC(=O)Nc1ccc(C(F)(F)F)cc1Cl,Inhibition,Plasmodium falciparum [1],97%
same,Inhibition,Plasmodium falciparum [2],88%
same,Inhibition,HepG2,3%
O=C(c1ccc(-c2ccccn2)s1)N1CCc2cc3nccc(N4CCN5CCC[C@H]5C4)c3cc21,Inhibition,Plasmodium falciparum [1],96%
same,Inhibition,Plasmodium falciparum [2],49%
same,Inhibition,HepG2,0%
COc1ccc2nccc([C@@H](O)CN3CCC(NC(=O)C(c4cc5ccccc5o4)N4CCN(c5ccccc5OC)CC4)CC3)c2c1 (some centres not stated),Inhibition,Plasmodium falciparum [1],99%
same,Inhibition,Plasmodium falciparum [2],83%
same,Inhibition,HepG2,14%
O=C(Cc1ccc([N+](=O)[O-])cc1)N1CCc2cc3nccc(N4CCN5CCC[C@@H]5C4)c3cc21,Inhibition,Plasmodium falciparum [1],95%
same,Inhibition,Plasmodium falciparum [2],7%
same,Inhibition,HepG2,0%
O=C(Nc1ccccc1Cc1ccccc1)c1ccccc1[N+](=O)[O-],Inhibition,Plasmodium falciparum [1],98%
same,Inhibition,Plasmodium falciparum [2],59%
same,Inhibition,HepG2,0%
C=C[C@]1(C)C[C@@H](OC(=O)NC(=O)C2CCN(C(=O)CSc3ccccc3)CC2)[C@]2(C)[C@H](C)CC[C@]3(CCC(=O)[C@H]32)[C@@H](C)[C@@H]1O,Inhibition,Plasmodium falciparum [1],93%
same,Inhibition,Plasmodium falciparum [2],74%
same,Inhibition,HepG2,0%
CC(C)COc1ccc(Cl)cc1Cc1ccc(-c2nc3cc(CCN(C)C)ccc3[nH]2)o1.Cl,Inhibition,Plasmodium falciparum [1],92%
same,Inhibition,Plasmodium falciparum [2],7%
same,Inhibition,HepG2,10%
Clc1ccc(Cn2nc(Br)nc2Br)c(Cl)c1,Inhibition,Plasmodium falciparum [1],96%
same,Inhibition,Plasmodium falciparum [2],96%
same,Inhibition,HepG2,4%
O=C(CCc1c[nH]cn1)Nc1ccc(-c2ccc(-c3nc4ccccc4[nH]3)cc2)cc1,Inhibition,Plasmodium falciparum [1],98%
same,Inhibition,Plasmodium falciparum [2],70%
same,Inhibition,HepG2,46%
COc1cc2nc(N3CCC(CNC(=O)c4ccc(-c5ccc(-c6noc(C)n6)cc5C)cc4)CC3)nc(N)c2cc1OC,Inhibition,Plasmodium falciparum [1],100%
same,Inhibition,Plasmodium falciparum [2],99%
same,Inhibition,HepG2,99%
CC(C(=O)N1CCCC1)N1CCN(S(=O)(=O)c2ccc(C(C)(C)C)cc2)CC1 (configuration not stated),Inhibition,Plasmodium falciparum [1],98%
same,Inhibition,Plasmodium falciparum [2],86%
same,Inhibition,HepG2,4%
CN(CCS(C)(=O)=O)Cc1ccc(-c2ccc3ncnc(Nc4ccc(OCc5cccc(F)c5)c(Cl)c4)c3c2)o1.Cc1ccc(S(=O)(=O)O)cc1,Inhibition,Plasmodium falciparum [1],100%
same,Inhibition,Plasmodium falciparum [2],65%
same,Inhibition,HepG2,25%
CC(C)N(Cc1ccc(-c2ccc(C(F)(F)F)cc2)cc1)C(=O)Cn1c(SCc2cccc(F)c2F)cc(=O)c2cc(CN3CCCCC3)ccc21.Cl,Inhibition,Plasmodium falciparum [1],100%
same,Inhibition,Plasmodium falciparum [2],59%
same,Inhibition,HepG2,97%
CCc1ccc(C2CCN(CCCCNC(=O)c3ccc(NC(=O)c4ccc(Cl)cc4)cc3)CC2)c(OC(C)=O)c1,Inhibition,Plasmodium falciparum [1],91%
same,Inhibition,Plasmodium falciparum [2],100%
same,Inhibition,HepG2,48%
O=C(C1COc2ccccc2O1)N(CCCn1ccnc1)Cc1csc(-c2ccc(CNCc3ccccc3)cc2)n1.O=C(O)C(F)(F)F (configuration not stated),Inhibition,Plasmodium falciparum [1],100%
same,Inhibition,Plasmodium falciparum [2],18%
same,Inhibition,HepG2,15%
CCOc1ccc(NC(C)=O)c(O)c1,Inhibition,Plasmodium falciparum [1],96%
same,Inhibition,Plasmodium falciparum [2],0%
same,Inhibition,HepG2,6%
N#Cc1ccc(N/C(=N\c2ccc(-c3ccccc3)cc2)NCCc2c[nH]c3ccccc23)c(O)c1,Inhibition,Plasmodium falciparum [1],96%
same,Inhibition,Plasmodium falciparum [2],75%
same,Inhibition,HepG2,6%
O=C(Cc1ccc(NC(=O)c2ccc(O)c(-c3cccc([N+](=O)[O-])c3)c2)cc1)NCCN1CCCCC1,Inhibition,Plasmodium falciparum [1],89%
same,Inhibition,Plasmodium falciparum [2],3%
same,Inhibition,HepG2,4%
CC1CC1C(=O)NC1CCN(CC2(c3ccccc3)CCCCC2)CC1 (configuration not stated),Inhibition,Plasmodium falciparum [1],97%
same,Inhibition,Plasmodium falciparum [2],95%
same,Inhibition,HepG2,0%
O=C(NC1CCN(Cc2ccccc2)CC1)c1csc2nc(-c3ccc(Cl)cc3)cn12,Inhibition,Plasmodium falciparum [1],98%
same,Inhibition,Plasmodium falciparum [2],14%
same,Inhibition,HepG2,19%
COc1ccc2c(c1)Sc1ccccc1C(N1CCN(CCO)CC1)C2.Cl (configuration not stated),Inhibition,Plasmodium falciparum [1],95%
same,Inhibition,Plasmodium falciparum [2],4%
same,Inhibition,HepG2,11%
Cc1ccc(S(=O)(=O)Nc2ccc(Nc3nccc(Nc4cccc5[nH]ncc45)n3)cc2)cc1,Inhibition,Plasmodium falciparum [1],90%
same,Inhibition,Plasmodium falciparum [2],5%
same,Inhibition,HepG2,57%
Clc1ccc(CNc2nc(NCCc3c[nH]cn3)nc(Nc3ccc4c(c3)OCO4)n2)cc1,Inhibition,Plasmodium falciparum [1],84%
same,Inhibition,Plasmodium falciparum [2],6%
same,Inhibition,HepG2,8%
Cc1cccc2nc(-c3cccc(-c4cccc(NC(=O)c5cncn5C)c4)c3)[nH]c12,Inhibition,Plasmodium falciparum [1],100%
same,Inhibition,Plasmodium falciparum [2],91%
same,Inhibition,HepG2,0%
O=C(CN1CCC(NCc2cnc(-c3ccc(Cl)cc3)[nH]2)CC1)N1CCc2ccccc21,Inhibition,Plasmodium falciparum [1],100%
same,Inhibition,Plasmodium falciparum [2],5%
same,Inhibition,HepG2,11%
Fc1ccc2[nH]c(-c3cccc(-c4cccc(CN5CCN(c6cnccn6)CC5)c4)c3)nc2c1.O=C(O)C(F)(F)F,Inhibition,Plasmodium falciparum [1],93%
same,Inhibition,Plasmodium falciparum [2],35%
same,Inhibition,HepG2,17%
CC(C)NCc1cccc(-c2cccc(NC(=O)c3ccc(C#N)cc3)c2)c1.O=C(O)C(F)(F)F,Inhibition,Plasmodium falciparum [1],97%
same,Inhibition,Plasmodium falciparum [2],20%
same,Inhibition,HepG2,18%
O=C(O)C(F)(F)F.c1ccc2c(c1)CN(CC1CCOCC1)CC1(CCN(Cc3c[nH]c4cnccc34)CC1)O2,Inhibition,Plasmodium falciparum [1],99%
same,Inhibition,Plasmodium falciparum [2],7%
same,Inhibition,HepG2,21%
CN1CCCN(Cc2cccc(-c3cccc(NS(=O)(=O)c4cccc5cccnc45)c3)c2)CC1.O=C(O)C(F)(F)F,Inhibition,Plasmodium falciparum [1],97%
same,Inhibition,Plasmodium falciparum [2],74%
same,Inhibition,HepG2,21%
Cc1cc(Nc2ncc3c(n2)N(C2CCC2)CC3)ccc1N1CCN(C)CC1.Cl,Inhibition,Plasmodium falciparum [1],100%
same,Inhibition,Plasmodium falciparum [2],100%
same,Inhibition,HepG2,27%
Br.COc1ccc(OC)c2c1CCN(C)C2Cc1cccc2ccccc12 (configuration not stated),Inhibition,Plasmodium falciparum [1],91%
same,Inhibition,Plasmodium falciparum [2],79%
same,Inhibition,HepG2,13%
N#CCCN1CCN(Cc2cccc(-c3ccc(-c4nc5ccccc5[nH]4)s3)c2)CC1.O=C(O)C(F)(F)F,Inhibition,Plasmodium falciparum [1],96%
same,Inhibition,Plasmodium falciparum [2],8%
same,Inhibition,HepG2,48%
COc1cc2ncnc(Nc3ccc4nc(Cc5ccccc5)[nH]c4c3)c2cc1OC.Cl,Inhibition,Plasmodium falciparum [1],87%
same,Inhibition,Plasmodium falciparum [2],28%
same,Inhibition,HepG2,0%
Cl.c1cc(COc2ccc(C3=NCCN3)cc2)nc(COc2ccc(C3=NCCN3)cc2)c1,Inhibition,Plasmodium falciparum [1],100%
same,Inhibition,Plasmodium falciparum [2],98%
same,Inhibition,HepG2,8%
O=C(c1cccc(Br)c1)N1CCN(c2ccc([N+](=O)[O-])c(NC3CC3)c2)CC1,Inhibition,Plasmodium falciparum [1],99%
same,Inhibition,Plasmodium falciparum [2],100%
same,Inhibition,HepG2,5%
COc1ccc(CN(C)CCCCc2ccc(NC(=O)COc3cccc4sc5ccccc5c(=O)c34)cc2)cc1OC.O=C(O)C(=O)O,Inhibition,Plasmodium falciparum [1],100%
same,Inhibition,Plasmodium falciparum [2],84%
same,Inhibition,HepG2,26%
COc1ccc2nccc([C@@H](O)CN3CCC(NCc4nc5c(C#N)cccc5[nH]4)CC3)c2c1.O=C(O)C(=O)O,Inhibition,Plasmodium falciparum [1],96%
same,Inhibition,Plasmodium falciparum [2],9%
same,Inhibition,HepG2,0%
Cc1nc2nc(N)nc(N)c2c(C)c1Cc1ccccc1.Cl,Inhibition,Plasmodium falciparum [1],95%
same,Inhibition,Plasmodium falciparum [2],0%
same,Inhibition,HepG2,62%
